# PvdQ inh: P. aeruginosa PvdQ acylase inhibition; purified PvdQ acylase, fluorescence plate reader; inhibition, % at 10 µM; 340,000 compounds, 0.063% hits; in the data active means inhibition above about 30%, passing the limit was not always enough;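 further: 0% = vehicle neutral wells and 100% = reference inhibitor wells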
# CDK5 inh: inhibitors of human CDK5/p35 kinase; Recombinant CDK5/p35, ADP-Glo luminescence, 60 min; Q00535+Q15078; inhibition, % at 10 µM; 330,000 compounds, 0.01% hits;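 active means highest replicate inhibition of at least 50% and at least 75% of replicates reaching 50%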;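 further: plate controls were DMSO neutral control for no effect and GW8510 at 10 µM for full effect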
# Target sequence (Q00535 whole entry, looked up): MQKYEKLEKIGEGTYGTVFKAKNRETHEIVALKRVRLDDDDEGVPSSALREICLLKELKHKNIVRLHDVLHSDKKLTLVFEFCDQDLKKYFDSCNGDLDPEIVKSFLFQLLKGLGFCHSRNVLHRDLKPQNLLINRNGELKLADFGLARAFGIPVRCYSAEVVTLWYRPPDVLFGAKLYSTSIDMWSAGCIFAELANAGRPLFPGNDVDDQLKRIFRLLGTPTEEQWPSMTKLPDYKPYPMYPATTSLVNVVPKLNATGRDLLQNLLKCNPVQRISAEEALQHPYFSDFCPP
# Target sequence (Q15078 whole entry, looked up): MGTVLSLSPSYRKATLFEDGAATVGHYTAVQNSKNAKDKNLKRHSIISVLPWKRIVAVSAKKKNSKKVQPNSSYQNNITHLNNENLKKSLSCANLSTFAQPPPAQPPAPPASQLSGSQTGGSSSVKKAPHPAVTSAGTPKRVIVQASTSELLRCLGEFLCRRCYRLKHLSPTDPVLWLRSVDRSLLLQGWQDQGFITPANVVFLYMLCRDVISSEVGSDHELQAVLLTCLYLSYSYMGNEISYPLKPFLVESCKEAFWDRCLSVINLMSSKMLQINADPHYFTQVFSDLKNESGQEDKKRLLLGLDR
# FGF22 binding: FGF22 (human) thermal shift binding; Q9HCT0; recombinant FGF22 thermal shift, SYPRO orange fluorescence; percent of sucrose octasulfate shift, DMSO zero; activity (Tm shift, normalised), % at 9.99 µM; 340,000 compounds, 1.5% hits; AID 651658;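 active means mean Tm shift, scaled 0 neutral to 100 positive control, at about 1.3% or above, every replicate too, limit read from the data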
# SIRT5 inh: sirtuin-5 (human) deacylase inhibition; inhibition, % at 15 µM; AID 652115; 330,000 compounds, 1.1% hits; Purified SirT5, succinyl-peptide AMC, trypsin-coupled fluorescence; in the data active means inhibition above about 15%
# PglD inh: blocks C. jejuni PglD acetyltransferase activity. purified PglD enzyme, DTNB colorimetric CoA detection. inhibition, % at 12.5 µM. 360,000 compounds, 0.098% hits; in the data active means inhibition above about 16%, passing the limit was not always enough
# dFosB act: mouse delta FosB homodimer activation; 340,000 compounds, 0.99% hits; AID 493131; activation, % at 25 µM; purified delta FosB, TAMRA-CDK5 oligo fluorescence polarization; percent of positive-control signal above neutral wells;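 active means mean activation above about 17%, with every replicate also reaching it, limit read from the data, passing the limit was not always enough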
# Numbers without * were called inactive; ? = inconclusive; · = not tested or not shown. Sampled rows, rich in hits. Any-hit rate of the full collection: about 2.8%.
SMILES,PvdQ inh,CDK5 inh,FGF22 binding,SIRT5 inh,PglD inh,dFosB act
CC(=O)c1sc(NC(=O)CCCOc2ccc(Cl)cc2)nc1C,-14,-3,43*,4,·,4
C[C@@H]1CCCCO[C@@H](CN(C)Cc2ccc3c(c2)OCO3)[C@@H](C)CN([C@@H](C)CO)C(=O)c2cc(NC(=O)NC3CCCCC3)ccc2O1,·,·,0,2,-1,·
C[C@H](CO)N1C[C@H](C)[C@H](CN(C)S(=O)(=O)c2ccc(Cl)cc2)Oc2ccc(NC(=O)Nc3cccc4ccccc34)cc2C1=O,·,·,0,-2,-3,·
CC(=O)N(C)C[C@H]1Oc2ncc(C3=CCCC3)cc2C(=O)N([C@H](C)CO)C[C@H]1C,·,·,0,34*,1,·
CN(C)CC#Cc1ccc([C@@H]2[C@H]3CN(C(=O)c4ccc5c(c4)OCO5)CCCCN3[C@H]2CO)cc1,·,·,0,1,-4,·
C/C(=N\NC(=O)c1ccc(Br)cc1)c1cccc(NC(=O)c2cccnc2)c1,-5,3,0,20*,·,-4
O=C(CN(c1ccccc1Cl)S(=O)(=O)c1ccccc1)N/N=C/c1ccccc1C(=O)O,3,-1,0,0,·,-2
COc1ccc(S(=O)(=O)N(C)C[C@@H]2OCCCC[C@H](C)Oc3ccc(NC(=O)Nc4ccc(F)cc4)cc3C(=O)N([C@H](C)CO)C[C@H]2C)cc1,·,·,-1,17*,1,·
CO[C@@H]1CN(C)C(=O)c2cc(NC(=O)CC(F)(F)F)ccc2OC[C@H](C)N(C(=O)C2CCOCC2)C[C@H]1C,·,·,0,0,·,·
C[C@@H]1CN([C@@H](C)CO)S(=O)(=O)c2ccc(C3=CCCC3)cc2O[C@@H]1CN(C)Cc1ccccn1,·,·,0,4,0,·
C/C=C/c1ccc(OCC(=O)Nc2ccc(C(N)=O)cc2)c(OC)c1,-4,0,44*,-5,·,3
Cc1nn(C)c(Cl)c1C(=O)NCC(=O)Nc1ccc(C(C)C)cc1,4,5,44*,0,·,-6
CCN(C(=O)CSc1nnnn1C)C1CCCCC1,1,2,0,7,-2,-2
Cc1cc(OCC(=O)NCCc2ccc(Cl)cc2)c2c(C)cc(=O)oc2c1,12,-1,43*,-8,-2,?
C[C@H](CO)N1C[C@H](C)[C@H](CN(C)S(=O)(=O)c2ccc(F)cc2)Oc2ccc(NS(=O)(=O)c3cccs3)cc2CC1=O,·,·,0,-1,3,·
C[C@@H]1CN([C@H](C)CO)C(=O)Cc2cc(NS(=O)(=O)c3ccc(Cl)cc3)ccc2O[C@H]1CN(C)Cc1ccc(Cl)c(Cl)c1,·,·,0,15,-3,·
O=C(c1ccco1)N1N=C(c2cccs2)CC1c1ccco1 (configuration not stated),-6,1,0,-6,·,-6
Cc1ccc(N=C2C(=O)Nc3c(C)cccc32)cc1,-14,1,0,1,-4,9
C=CCn1c(CNC(=O)c2ccccc2F)nnc1SCc1nc2ccccc2c(=O)[nH]1,-6,0,43*,0,-2,-8
C/C(=N\NC(=O)C1COc2ccccc2O1)c1cc2ccccc2o1 (configuration not stated),-4,0,44*,0,-6,13
CC1CCN(C(=O)C2CCC(=O)N(Cc3ccc(Cl)cc3)C2)CC1 (configuration not stated),2,0,0,23*,1,-11
Cn1cccc1C(C#N)c1cccc(F)c1C#N (configuration not stated),60*,1,0,·,·,3
CCOc1ccc(C(=O)Nc2ccc3c(c2)C(=O)NC3=O)cc1,-15,-1,0,-3,-3,59*
COc1ccc(C(C#N)=Cc2cc(OC)c(OC)c(OC)c2)cc1,·,·,0,·,·,·
COc1ccc(NC(=O)N(C)C[C@H]2Oc3ccc(NC(=O)CCCCCC(=O)Nc4ccccc4N)cc3CC(=O)N([C@H](C)CO)C[C@@H]2C)cc1,·,·,0,·,·,·
SMILES,PvdQ inh,CDK5 inh,FGF22 binding,SIRT5 inh,PglD inh,dFosB act
COc1ccc(C(=O)/C=C/c2ccc(O)cc2)cc1,1,1,2.7*,·,2,-7
O=c1[nH]c(/C=C/c2ccccc2F)nc2ccccc12,-5,2,0,-3,3,-9
C/C=C/c1ccc([C@H]2[C@@H](CO)N3C(=O)CN(C(=O)c4ccncc4)C[C@@H]23)cc1,·,·,·,0,·,·
O=C(Cn1cnc2c(oc3ccccc32)c1=O)NCc1ccccc1,0,1,0,-6,1,-11
C[C@H](CO)N1C[C@H](C)[C@H](CN(C)Cc2ccncc2)Oc2ccc(NC(=O)NC3CCCCC3)cc2CC1=O,·,·,0,3,3,·
COc1ccc(/C=C(\NC(=O)c2ccc(C)cc2)C(=O)NCCN2CCOCC2)cc1,6,-2,1.4*,·,3,-8
CC(C)OC(=O)c1ccc(NC(=O)c2ccco2)cc1,3,1,·,·,8,-6
C[C@@H]1CN([C@@H](C)CO)C(=O)c2ccccc2-c2ccccc2CO[C@H]1CN(C)Cc1ccccc1C(F)(F)F,·,·,-1,28*,·,·
COc1cc(S(=O)(=O)Nc2ccc3cn[nH]c3c2)ccc1Cl,13,2,44*,2,·,3
CCCCNC(=O)Cn1c(=O)oc2cc(S(=O)(=O)N3CC(C)CC(C)C3)ccc21 (configuration not stated),-1,2,0,-2,-3,8
COc1cc2oc(=O)cc(C)c2c(OC)c1OC,5,2,43*,-6,·,-12
CCc1ccc2oc(C(=O)Nc3ccc(S(N)(=O)=O)cc3)c(C)c2c1,13,0,1,-1,-5,6
COc1ccc(NC(=O)c2ccc(NC(=O)CN3CCN(c4ccccc4O)CC3)cc2)cc1,·,·,43*,·,3,·
OCCC1CN(Cc2cnn(-c3ccccc3Cl)c2)CCN1Cc1ccsc1 (configuration not stated),5,1,49*,-3,·,-13
O=C(C[C@@H]1CC[C@H](NC(=O)Nc2cc(F)ccc2F)[C@@H](CO)O1)Nc1ccc(-c2ccccc2)cc1,·,·,1,0,6,·
Cc1ccc(S(=O)(=O)Nc2ccc3c(c2)C(=O)N([C@@H](C)CO)C[C@@H](C)[C@@H](CN(C)Cc2ccccc2)O3)cc1,·,·,0,6,2,·
C[C@@H]1CN([C@H](C)CO)C(=O)c2ccccc2-c2ccccc2CO[C@H]1CN(C)C(=O)Nc1ccc2c(c1)OCO2,·,·,0,·,0,·
